Results as given in PubChem BioAssay (EPA / NIEHS).
Inconclusive results are not listed. Active and inactive are the calls of the source. Rule for the calls, unless noted: active = hit-call score of the fitted dose curve at least 0.9, where 1 is the maximum; inconclusive = response in the unintended direction; inactive = score below 0.9.

Columns and labels:
[1] = Tanguay_ZF_120hpf_OTIC_legacy: (Legacy) Oregon State University Tanguay Lab 120 Hour Post-fertilization zebrafish Assay for Otic Vesicle Malformation (AID 2283639)
Summary of the method: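 Statically exposed wild-type 5D zebrafish embryos, kept sealed and dark at 28C through 120 hours post fertilization, were examined by brightfield microscopy for otic vesicle defects. Responses were recorded as present or absent and analysed relative to DMSO.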

[2] = Tanguay_ZF_120hpf_PE_legacy: (Legacy) Oregon State University Tanguay Lab 120 Hour Post-fertilization zebrafish Assay for Pericardial Edema (AID 2283640)
Summary of the method: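 Embryos from wild-type 5D adults were staged, then dosed in 0.64% DMSO. They were kept sealed in the dark at 28C until 120 hpf. Pericardial edema was then recorded as present or absent.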

[3] = Tanguay_ZF_120hpf_BRAI_legacy: (Legacy) Oregon State University Tanguay Lab 120 Hour Post-fertilization zebrafish Assay for Brain Malformation (AID 2283641)
Summary of the method: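 Wild-type 5D larvae, static waterborne exposure to 120 hpf, 28C, 0.64% v/v DMSO. Brightfield scoring of brain defects, binary; dead embryos excluded. Positive ctrl 5uM trimethyltin chloride.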

[4] = Tanguay_ZF_120hpf_CFIN_legacy: (Legacy) Oregon State University Tanguay Lab 120 Hour Post-fertilization zebrafish Assay for Caudal Fin Malformation (AID 2283649)
Summary of the method: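 Binary presence or absence of caudal fin malformation at 120 hpf, read by brightfield microscopy, with DMSO as baseline. Larvae came from 5D wild-type embryos exposed statically from 6 hpf at 28C after pronase dechorionation.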

[5] = Tanguay_ZF_120hpf_PIG_legacy: (Legacy) Oregon State University Tanguay Lab 120 Hour Post-fertilization zebrafish Assay for Pigmentation Malformation (AID 2283650)
Summary of the method: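 Brightfield scoring of pigmentation malformation at 120 hpf, recorded as binary present/absent per larva. Exposure: dechorionated 5D wild-type embryos, one per well, static from 6 hpf at 28C, final DMSO 0.64% (vol/vol). Dead embryos not scored.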

[6] = Tanguay_ZF_120hpf_CIRC_legacy: (Legacy) Oregon State University Tanguay Lab 120 Hour Post-fertilization zebrafish Assay for Circulatory Malformation (AID 2283651)
Summary of the method: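 Embryos are dechorionated at 4 hpf, plated one per well at 6 hpf, then held under static exposure at 28C until 120 hpf. Malformations are recorded as binary calls; mortality excludes other endpoints.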

[7] = Tanguay_ZF_120hpf_NC_legacy: (Legacy) Oregon State University Tanguay Lab 120 Hour Post-fertilization zebrafish Assay for Notochord and Tail Malformation (AID 2283656)
Summary of the method: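 Binary scoring of notochord distortion by brightfield microscopy; embryos dying were not scored. Wild-type Tropical 5D embryos, chorion removed, exposed singly and statically from 6 to 120 hpf, 28C, sealed, 0.64% DMSO.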

[8] = Tanguay_ZF_120hpf_TR_legacy: (Legacy) Oregon State University Tanguay Lab 120 Hour Post-fertilization zebrafish Assay for Touch Response (AID 2283667)
Summary of the method: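 Binary touch-response call at 120 hpf, analysed as gain of signal versus DMSO baseline. Wild-type 5D larvae, static exposure at 28C, 0.64% DMSO final; 5uM trimethyltin chloride as positive control.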

[9] = Tanguay_ZF_120hpf_SOMI_legacy: (Legacy) Oregon State University Tanguay Lab 120 Hour Post-fertilization zebrafish Assay for Somite Malformation (AID 2283647)
Summary of the method: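 Read-out: presence or absence of somite malformation in 120 hpf larvae, gain-of-signal relative to DMSO baseline. Embryos lacked chorion (pronase, 4 hpf) and were exposed statically from 6 hpf at 28C; dead larvae not scored.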

[10] = Tanguay_ZF_120hpf_PFIN_legacy: (Legacy) Oregon State University Tanguay Lab 120 Hour Post-fertilization zebrafish Assay for Pectoral Fin Malformation (AID 2283648);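 note: each larva judged yes or no for fin defect by brightfield with dead larvae skipped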
Summary of the method: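 Binary pectoral fin malformation call at 120 hpf by brightfield microscopy; 5D wild-type zebrafish, chorion removed at 4 hpf, one embryo per well from 6 hpf, static exposure at 28C; DMSO (0.64% final) as baseline.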

[11] = Tanguay_ZF_120hpf_TRUN_legacy: (Legacy) Oregon State University Tanguay Lab 120 Hour Post-fertilization zebrafish Assay for Truncated Body (AID 2283655)
Summary of the method: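 Truncated body is recorded as a binary endpoint at 120 hpf by brightfield imaging of wild-type 5D larvae. Exposure runs statically from 6 hpf at 28C with 0.64% DMSO; embryos dying earlier are not scored.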

[12] = system: Thyroperoxidase (TPO), gene 54314; test: CCTE_Simmons_AUR_rTPO: CCTE's Amplex UltraRed Assay for Thyroperoxidase (TPO) Inhibition, Simmons Lab (AID 2283662);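 note: potency for loss of signal meaning inhibition of peroxidase activity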
Summary of the method: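 Rat thyroid microsomal TPO + 25 uM AUR in 200 mM K phosphate; cpd 5 nM–87.5 uM [final], 8 conc, 0.5% DMSO; 300 uM H2O2 starts rxn; 37C dark 30 min; endpoint FI 544/590 nm; n=3.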

[13] = CCTE_Simmons_CellTiterGLO_HEK293T: Viability Assessment in CCTE's Assays for Thyroperoxidase (TPO) Inhibition, Simmons Lab (AID 2283665);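 for AC50: cells exposed to compound for 24 h before readout; actives reduce ATP signal below DMSO vehicle meaning cytotoxicity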
Summary of the method: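 Cells were seeded overnight, then exposed to an eight-point series up to 87.5 uM final for 24 hours. CellTiter-Glo reagent was added and luminescence read after 20 min, giving ATP-based viability versus DMSO.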

[14] = Tanguay_ZF_120hpf_SWIM_legacy: (Legacy) Oregon State University Tanguay Lab 120 Hour Post-fertilization zebrafish Assay for Swim Bladder Malformation (AID 2283654);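 note: swim bladder malformation in each larva scored yes or no under brightfield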
Summary of the method: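 Tropical 5D embryos dechorionated at 4 hpf; 1 embryo/well from 6 hpf; static, sealed, dark exposure at 28C until 120 hpf; final DMSO 0.64%; 5uM trimethyltin chloride positive control; swim bladder defect recorded yes/no; dead embryos not scored.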

[15] = read-out: solute carrier (SLC22A6), SLC22A6 (gene 9356); test: LTEA_HepaRG_SLC22A6: Life Technologies and Expression Analysis (LTEA) Assay for solute carrier (SLC22A6) using HepaRG (AID 2283653; active = hit-call score of the fitted dose curve at least 0.9, where 1 is the maximum; inactive = score below 0.9); details: mRNA level, 48 h; actives raise or lower the signal
Summary of the method: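 Read-out is SLC22A6 transcript level by qRT-PCR, normalised to three housekeeping genes and fitted for gain or loss relative to 0.5% DMSO vehicle. Human HepaRG cells received chemicals at up to 100 uM for 48 h.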

[16] = read-out: solute carrier (SLC10A1), SLC10A1 (gene 6554); test: LTEA_HepaRG_SLC10A1: Life Technologies and Expression Analysis (LTEA) Assay for solute carrier (SLC10A1) using HepaRG (AID 2283657; active = hit-call score of the fitted dose curve at least 0.9, where 1 is the maximum; inactive = score below 0.9); details: mRNA level, 48 h; actives raise or lower the signal
Summary of the method: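 HepaRG, 48 h exposure, 8-pt half-log curve from 100 uM in 0.5% DMSO, duplicates. Read-out: TaqMan qRT-PCR of SLC10A1 mRNA, normalized to three housekeeping genes. Gain/loss fit vs DMSO baseline.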

[17] = read-out: matrix metalloproteinase-1 (MMP1), MMP1 (gene 4312); test: LTEA_HepaRG_MMP1: Life Technologies and Expression Analysis (LTEA) Assay for matrix metalloproteinase-1 (MMP1) using HepaRG (AID 2283658; active = hit-call score of the fitted dose curve at least 0.9, where 1 is the maximum; inactive = score below 0.9); details: mRNA level, 48 h; actives raise or lower the signal
Summary of the method: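 HepaRG, ~100,000 cells/well, 48 h pre-culture; serum-free induction medium; test chemical 8 conc (max 100 uM, half-log), duplicate, 48 h; 0.5% DMSO; qRT-PCR MMP1, housekeeping-normalized; gain/loss fit vs DMSO.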

[18] = read-out: kallikrein-3 (KLK3), KLK3 (gene 354); test: LTEA_HepaRG_KLK3: Life Technologies and Expression Analysis (LTEA) Assay for kallikrein-3 (KLK3) using HepaRG (AID 2283652; active = hit-call score of the fitted dose curve at least 0.9, where 1 is the maximum; inactive = score below 0.9); details: mRNA level, 48 h; actives raise or lower the signal
Summary of the method: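 KLK3 transcript levels were measured by TaqMan qRT-PCR with normalisation to three housekeeping genes. HepaRG cultures received chemicals for 48 h at up to 100 uM (half-log, 8 points, 0.5% DMSO vehicle), fitted in both directions against DMSO.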

Measured: AC50

CCOC(=O)NCCOc1ccc(Oc2ccccc2)cc1
inactive: [1] | [2] | [3] | [4] | [5] | [6] | [7] | [8]

CCCN(CCC)c1c([N+](=O)[O-])cc(C(F)(F)F)c(N)c1[N+](=O)[O-]
inactive: [1] | [2] | [3] | [9] | [4] | [5] | [6] | [8]

COc1c(Cl)ccc(Cl)c1C(=O)O
inactive: [1] | [2] | [3] | [9] | [4] | [6] | [7] | [8]

CCOC(=O)C(C)Oc1ccc(Oc2nc3ccc(Cl)cc3o2)cc1 (stereo not drawn)
inactive: [1] | [2] | [3] | [9] | [10] | [6] | [11] | [7] | [13] | [8]
active: [12] 43.6 µM

CCSC(=O)N(CC(C)C)CC(C)C
inactive: [1] | [2] | [3] | [9] | [4] | [5] | [14] | [7] | [8]

N#CSCSc1nc2ccccc2s1
inactive: [1] | [2] | [3] | [9] | [4] | [6] | [15] | [7] | [17] | [8]
active: [16] 83.6 µM | [12] 2.57 µM | [13] 9.18 µM

S=C([S-])NCCNC(=S)[S-].[Mn+2]
inactive: [1] | [2] | [3] | [9] | [4] | [6] | [18] | [15] | [14] | [7] | [17] | [8]
active: [16] 9.93 µM | [12] 12.6 µM

CCOC(=O)C(C)Oc1ccc(Oc2cnc3cc(Cl)ccc3n2)cc1 (stereo not drawn)
inactive: [1] | [2] | [3] | [9] | [4] | [6] | [7] | [8]

CC1(C)C(C=C(Cl)Cl)C1C(=O)OCc1cccc(Oc2ccccc2)c1 (stereo not drawn)
inactive: [1] | [2] | [3] | [9] | [4] | [7]

CCCCCOC(=O)COc1cc(N2C(=O)C3=C(CCCC3)C2=O)c(F)cc1Cl
inactive: [1] | [2] | [3] | [9] | [4] | [6] | [7] | [8]

O=C(c1ccccc1)C1CCCCC1
inactive: [1] | [2] | [3] | [9] | [4] | [6] | [7] | [8]

CCCCOC(=O)[C@@H](C)Oc1ccc(Oc2ccc(C(F)(F)F)cn2)cc1
inactive: [1] | [2] | [3] | [9]

CCC(C)OC(=O)N1CCCCC1CCO (stereo not drawn)
inactive: [1] | [2] | [3] | [9] | [6] | [14] | [7] | [8]
